Results filed as inconclusive are left out. A call without a number means that no potency is given here. Calls of active or inactive are those of the source. Calls follow the shape of the dose curve; as a rule, active = well fitted inhibition curve with a large enough effect; inconclusive = small, poorly fitted or top-dose-only effect; inactive = flat fitted curve, though single readings scatter.
Potency is read from the fitted curve at half-maximal effect.

The subject of this assay is MKL-1. The assay is described as follows: qHTS assay to identify novel small-molecules to repurpose for Merkel cell carcinoma treatment (AID 1296009). Also: nearly all actives have a fitted effect of over 60% in size. Particulars: MCC and control cell lines, CellTiter-Glo viability, 72 h; series mostly up to 46 µM. The source says:
MCC is a rare and aggressive neuroendocrine skin cancer with limited treatment options. Approximately 80% of MCCs have the Merkel cell polyomavirus (MCPyV) DNA integrated into the host genome (virus-positive: VP-MCC) and viral oncogenes drive oncogenesis. The remaining MCCs are virus-negative (VN-MCC) and are caused by UV mutagenesis. To identify novel treatments for VP-MCC and/or VN-MCC we screened three VP-MCC cell lines (WAGA, MKL-1, MKL-2), three VN-MCC cell lines (MCC-13, MCC-26, UISO), and four immortalized, non-transformed control cell lines (HaCaT, HEK293T, CRL7250, NIH-3T3) against ~2,400 compounds in the NCGC Pharmaceutical Collection (NPC) and ~1,900 compounds in the Mechanism Interrogation PlatE (MiPE). Using cell viability as a readout (CellTiter-Glo assay) we found both overlapping and distinct drugs that can be repurposed for the treatment of VP-MCC and VN-MCC.
A high-throughput screen was conducted in 1536-well white flat bottom plates (Corning) on a Kalypsys robotic system. Cell lines WAGA, MKL-1, MKL-2, MCC-13, MCC-26, UISO, HaCaT, HEK293T, CRL7250, and NIH-3T3 were screened against 2 small molecule annotated drug libraries NPC and MIPE in dose response (8 and 11 pt. respectively) measuring cell viability after 72 hours of incubation. […] A 1,536 pintool (Kalypsys) was used to transfer 23 nL of compound in DMSO to the 1,536-well assay plates. After 72 hr incubation at 37 degree celsius, 2.5 uL of CellTiter-Glo (Promega) was dispensed into each well using a BiorapTR. Plates were incubated at room temperature for 10 min, transferred to a ViewLux (PerkinElmer) and the luminescence was recorded using an exposure time of 2 seconds. Relative luminescence units (RLUs) were normalized to in-plate controls (no cells as a positive (cytotoxicity) control, DMSO as negative control) and the normalized data was processed using NCATS in-house software.
(In qHTS, concentration-response curves come from the screen itself.)
`CN1C(=O)CC[C@H]1c1cccnc1`: the Potency result was “inactive”.
In the case of `NC(=O)N1c2ccccc2C=Cc2ccccc21`, the Potency result was “inactive”.
The same measure, in the same setting: under `NC(=O)c1cn(Cc2c(F)cccc2F)nn1` stands “inactive”; under `Cc1ccc(Cl)c(Nc2ccccc2C(=O)O)c1Cl`, “inactive”; under `Cc1ccc(/C(=C\CN2CCCC2)c2ccccn2)cc1`, “inactive”.
The same measure, in the same setting: as for `CCN(CC)CCNC(=O)c1cc(S(C)(=O)=O)ccc1OC`, the entry is “inactive”.
`CN1CCN(CC(=O)N2c3ccccc3C(=O)Nc3cccnc32)CC1`: the activity change, negative = cytotoxicity was -1.15% [at 4.84 µM] (inactive).
In the case of `C[N+](C)(C)CCOC(N)=O`, the Potency entry was “inactive”.
Still for that read-out and setting: as for `C[C@]12CCC(=O)C=C1CC[C@@H]1[C@@H]2C(=O)C[C@@]2(C)[C@H]1CC[C@]2(O)C(=O)CO`, the entry is “inactive”; as for `Cc1ccc(=O)n(-c2ccccc2)c1`, “inactive”.
On the same count and under the same terms, as for `OCCN1CCN(CCCN2c3ccccc3C=Cc3ccccc32)CC1`, the entry is “inactive”.
The same measure, in the same setting: under `Cc1nc2c([nH]1)c(=O)n(C)c(=O)n2Cc1ccco1` stands “inactive”; under `CN(C)C(=O)Oc1cccc([N+](C)(C)C)c1`, “inactive”; under `CN(C)CCCN1c2ccccc2Sc2ccccc21`, “inactive”.
For `NC(N)=N/N=C/c1c(Cl)cccc1Cl`, the Potency result was “inactive”.
Still for that read-out and setting: under `C[n+]1cc2c3c(ccc2c2ccc4cc5c(cc4c21)OCO5)OCO3` stands 1.46 µM (active); under `CCc1cccc(N(C)C(N)=Nc2cccc3ccccc23)c1`, “inactive”; under `CCCCNc1c(C(=O)OCC)c(C)nc2c1cnn2CC`, “inactive”.
On the same count and under the same terms, as for `CN1C[C@H](C(=O)N[C@]2(C)O[C@@]3(O)[C@@H]4CCCN4C(=O)[C@H](Cc4ccccc4)N3C2=O)C[C@@H]2c3cccc4[nH]cc(c34)C[C@H]21`, the entry is “inactive”; as for `COc1cc(C(=O)OCCCN2CCCN(CCCOC(=O)c3cc(OC)c(OC)c(OC)c3)CC2)cc(OC)c1OC`, “inactive”; as for `CC(=O)[C@@]1(O)CC[C@H]2[C@@H]3CCC4=CC(=O)CC[C@]4(C)[C@H]3CC[C@@]21C`, “inactive”.
The same measure, in the same setting: under `COc1cc(Cc2cnc(N)nc2N)cc(OC)c1OC` stands “inactive”; under `CCCN(CCC)C(=O)C(CCC(=O)O)NC(=O)c1ccccc1` (stereo not given), “inactive”; under `Cc1nc2sccn2c(=O)c1CCN1CCC(=C(c2ccc(F)cc2)c2ccc(F)cc2)CC1`, “inactive”.
With `CCn1cc(C(=O)O)c(=O)c2cc3c(cc21)OCO3`, the Potency result was “inactive”.
Still for that read-out and setting: under `COc1ccc2c(c1OC)C(=O)O[C@@H]2[C@H]1c2c(cc3c(c2OC)OCO3)CCN1C` stands “inactive”; under `CCN1CCc2nc(N)oc2CC1`, “inactive”.
For the compound `O=c1[nH]c(=O)n([C@H]2C[C@H](O)[C@@H](CO)O2)cc1Br`, the Potency result was “inactive”.
Consider `CCn1nc(C(=O)O)c(=O)c2cc3c(cc21)OCO3`, for which the Potency result is “inactive”.
Still for that read-out and setting: under `CC(=O)Nc1nnc(S(N)(=O)=O)s1` stands “inactive”; under `Cc1ccc(S(=O)(=O)NC(=O)NN2CCCCCC2)cc1`, “inactive”; under `C[C@@H](O)[C@H]1C(=O)N2C(C(=O)O)=C(SCCN=CN)C[C@H]12`, “inactive”.
Same read-out and setting: as for `C[C@]12C=CC(=O)C=C1CC[C@H]1[C@@H]3C[C@@H](O)[C@](O)(C(=O)CO)[C@@]3(C)C[C@H](O)[C@@]12F`, the entry is “inactive”.
Same read-out and setting: under `CN(C)CC[C@@H](c1ccc(Br)cc1)c1ccccn1` stands “inactive”.
For `CCOC(=O)c1cnc2c(cnn2CC)c1NN=C(C)C`, the Potency entry is “inactive”.
On to `CCCN1C[C@H](CSC)C[C@@H]2c3cccc4[nH]cc(c34)C[C@H]21`, for which the Potency entry was “inactive”.
`Cc1cccc(C)c1NC(=O)C(C)N` (stereo not given): the Potency result was “inactive”.
Still for that read-out and setting: under `CC(C)(C)NCC(O)c1cc(O)cc(O)c1` (stereo not given) stands “inactive”; under `Cc1scc2c1N(C(=O)CN1CCN(C)CC1)c1ccccc1NC2=O`, “inactive”.
The same measure, in the same setting: under `CO[C@@]1(NC(=O)CSCC#N)C(=O)N2C(C(=O)O)=C(CSc3nnnn3C)CS[C@@H]21` stands “inactive”.
